# Measured values as given in PubChem BioAssay (Tox21).
# Values without a mark were called inactive. Results filed as inconclusive are left out. Entries that show only a call come without a potency. Activity calls are given as the source filed them. The call rests on the fitted dose curve.
# Columns and labels:
# [1] = target: Acetylcholinesterase (Homo sapiens) (UniProt P22303); assay: Acetylcholinesterase (AChE) small molecule antagonists: colormetric cell-based qHTS assay (AID 1347395); further: nearly all actives have a fitted effect of over 30% in size; further: potency means the concentration at half of the fitted maximal effect
# Procedure, shortened: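 SH-SY5Y cells, plated overnight at 37 C, were exposed to compounds for 30 min at 37 C and 5% CO2. Acetylthiocholine plus DTNB was then added, and thiocholine from endogenous AChE was quantified colorimetrically after 90 min at 37 C.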
# [2] = target: Acetylcholinesterase (Homo sapiens) (UniProt P22303); assay: Acetylcholinesterase (AChE) small molecule antagonists: fluorescence cell-based qHTS assay (AID 1347398); settings: Potency: AChE activity; outcome: AChE activity; further: nearly all actives have a fitted effect of over 50% in size; further: potency means the concentration at half of the fitted maximal effect
# Procedure, shortened: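 Human SH-SY5Y cells were plated overnight at 37 C, exposed to compound for 30 min at 37 C, 5% CO2, then given acetylthiocholine plus Thiolite Green for 40 min at room temperature; thiocholine fluorescence (Ex/Em 490/520 nm) reports endogenous AChE activity.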
# [3] = target: Acetylcholinesterase (Homo sapiens) (UniProt P22303); assay: Acetylcholinesterase (AChE) small molecule antagonists: enzyme-based qHTS assay with human liver microsomes (AID 1347399); settings: Potency: qHTS inhibition; outcome: qHTS inhibition; further: nearly all actives have a fitted effect of over 60% in size
# Procedure, shortened: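 Recombinant human AChE (50 mU/mL in the enzyme mix) and human liver microsomes (0.25 mg/mL final) were preincubated with compound and NADPH (0.25 mg/mL final) for 30 min at 37 C. Acetylthiocholine/DTNB was then added; thiocholine was read colorimetrically after 10 min at room temperature.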
# Acetylcholinesterase (Homo sapiens), sequence (P22303 whole entry, looked up): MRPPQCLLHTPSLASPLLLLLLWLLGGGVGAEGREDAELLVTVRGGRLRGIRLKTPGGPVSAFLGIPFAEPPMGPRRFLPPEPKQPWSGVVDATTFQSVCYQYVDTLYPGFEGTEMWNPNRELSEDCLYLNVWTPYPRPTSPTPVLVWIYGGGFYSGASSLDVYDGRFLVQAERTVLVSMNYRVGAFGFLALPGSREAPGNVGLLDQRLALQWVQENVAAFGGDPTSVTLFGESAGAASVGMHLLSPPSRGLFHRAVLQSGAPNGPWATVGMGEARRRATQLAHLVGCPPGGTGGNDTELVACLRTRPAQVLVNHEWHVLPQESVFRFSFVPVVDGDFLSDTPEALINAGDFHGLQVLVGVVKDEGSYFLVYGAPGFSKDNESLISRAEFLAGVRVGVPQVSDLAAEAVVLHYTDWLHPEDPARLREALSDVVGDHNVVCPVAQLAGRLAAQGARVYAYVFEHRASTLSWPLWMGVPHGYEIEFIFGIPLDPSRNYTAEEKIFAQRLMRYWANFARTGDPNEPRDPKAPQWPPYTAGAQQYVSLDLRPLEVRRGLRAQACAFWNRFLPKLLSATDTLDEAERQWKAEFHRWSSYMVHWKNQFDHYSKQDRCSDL
SMILES,Potency [1],Potency [2],Potency [3],"activity, negative = inhibition [1]","activity change, negative = inhibition [2]","activity change, negative = inhibition [3]"
CCCCCOc1ccccc1/C(=C\SC)n1ccnc1,inactive,inactive,inactive,,,
COCCO,inactive,inactive,inactive,,,
NC(=O)Nc1ccccc1,inactive,inactive,inactive,,,
CC(=O)Nc1ccc(S(N)(=O)=O)cc1,inactive,inactive,inactive,,,
NCc1ccccc1,inactive,inactive,inactive,,,
CCCCOc1ccc(OCCCN2CCOCC2)cc1,inactive,inactive,inactive,,,
CCc1cc(SCc2sc(-c3ccc(C(F)(F)F)cc3)nc2CN2CCN(c3ccc(OC)cc3)CC2)ccc1OCC(=O)O,inactive,inactive,inactive,,,
c1ccc(C[P+](c2ccccc2)(c2ccccc2)c2ccccc2)cc1,71 µM (active),12.6 µM (active),inactive,,,
CCCCCCCCOC(=O)CCCCCCCCC(=O)OCCCCCCCC,inactive,inactive,inactive,,,
Nc1cccc2c(=O)[nH][nH]c(=O)c12,inactive,inactive,inactive,,,
CC(C)(O)c1ccccc1CC[C@@H](SCC1(CC(=O)O)CC1)c1cccc(/C=C/c2ccc3ccc(Cl)cc3n2)c1,inactive,inactive,inactive,,,
CNc1ccc(O)cc1,22.4 µM (active),31.7 µM (active),inactive,,,
Cc1nc2n(c(=O)c1CCN1CCC(C(=O)c3ccc(F)cc3)CC1)CCS2,13.8 µM (active),9.77 µM (active),inactive,,,
CC(C)CCCCCCCCCCCCCCC(=O)O,inactive,inactive,inactive,,,
N#CCCOCCC#N,inactive,inactive,inactive,,,
CNC(=O)C(c1ccccc1)c1ccccc1,inactive,inactive,inactive,,,
CCCCCCCCCCCCCCCCCCCl,,,,-3.15% [at 10.5 µM],5.41% [at 10.5 µM],0.243% [at 10.5 µM]
O=C1NCCN1CCN1CCC(c2cn(-c3ccc(F)cc3)c3ccc(Cl)cc23)CC1,inactive,24.5 µM (active),inactive,,,
Cc1ccc(OC(=O)c2ccccc2O)cc1,inactive,inactive,inactive,,,

SMILES,Potency [1],Potency [2],Potency [3],"activity, negative = inhibition [1]","activity change, negative = inhibition [2]","activity change, negative = inhibition [3]"
Cc1nc2ccccn2c(=O)c1CCN1CCC(C(=O)c2ccc(F)cc2)CC1,24.5 µM (active),7.76 µM (active),inactive,,,
CCCCCCCCCCCCOC(=O)c1ccc(O)cc1,inactive,inactive,inactive,,,
CO[C@H]1C=CO[C@@]2(C)Oc3c(C)c(O)c4c(O)c(cc(O)c4c3C2=O)NC(=O)/C(C)=C\C=C/[C@H](C)[C@H](O)[C@@H](C)[C@@H](O)[C@@H](C)[C@H](OC(C)=O)[C@@H]1C,inactive,inactive,inactive,,,
O=C(OC[C@H]1O[C@@H](OC(=O)c2cc(O)c(O)c(OC(=O)c3cc(O)c(O)c(O)c3)c2)[C@H](OC(=O)c2cc(O)c(O)c(OC(=O)c3cc(O)c(O)c(O)c3)c2)[C@@H](OC(=O)c2cc(O)c(O)c(OC(=O)c3cc(O)c(O)c(O)c3)c2)[C@@H]1OC(=O)c1cc(O)c(O)c(OC(=O)c2cc(O)c(O)c(O)c2)c1)c1cc(O)c(O)c(OC(=O)c2cc(O)c(O)c(O)c2)c1,,,,1.72% [at 23.6 µM],-11.1% [at 23.8 µM],-0.451% [at 23.6 µM]
CCc1c(Br)c(Br)c(Br)c(Br)c1Br,inactive,inactive,inactive,,,
CCCCCCCCCCCCCCCCC(C(=O)O)C(O)(CC(=O)O)C(=O)O (stereo unspecified),inactive,inactive,inactive,,,
CCN(CC)c1cccc(C)c1,inactive,inactive,inactive,,,
CCCCC/C=C\C/C=C\CCCCCCCC(=O)NC(C)c1ccccc1 (stereo unspecified),inactive,inactive,inactive,,,
N=C1N=C(N)c2ccccc21,inactive,inactive,inactive,,,
CC1=CCC(C(C)C)C=C1 (stereo unspecified),inactive,inactive,inactive,,,
OC[C@@H](O)[C@@H](O)CO,inactive,inactive,inactive,,,
CCC(Cl)CCC(Cl)C(Cl)CC(Cl)C(Cl)C(Cl)CCl (stereo unspecified),inactive,inactive,inactive,,,
O=C(/C=C/c1ccc(O)c(O)c1)O[C@@H]1C[C@](O)(C(=O)O)C[C@@H](O)[C@H]1O,inactive,inactive,inactive,,,
CCCCCCOC(=O)CC,inactive,inactive,inactive,,,
CC(CC(=O)Cl)CC(C)(C)C (stereo unspecified),inactive,inactive,inactive,,,
Nc1cc(C(=O)O)c(O)c(S(=O)(=O)O)c1,inactive,inactive,inactive,,,
CC(C)=CCC/C(C)=C/COC=O,inactive,inactive,inactive,,,
CC(C)C(=O)O,inactive,inactive,inactive,,,
